Results reported in PubChem BioAssay AID1159580 (chemical genetic matrix, 2015).
Hit rate of the full screen: of about 5,500 compounds, about 2,000 (36%) were called active. Inconclusive results (about 18%) are left out. Cut-off read from the data, not from the text of the source: active = normalized growth mostly below about 0.91 (no sharp cut-off); inconclusive = no clear call, values can overlap the other calls; inactive = mostly above about 0.92. The list shows a part of the results.

Experiment: chemical genetic growth profiling, strain panel (AID 1159580);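 note: tested at 20 µM; growth read once vehicle control cultures reached saturation at 30 °C; 1 = growth at the plate median or of vehicle wells; lower values mean less growth of the strain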
Settings: growth OD
[1] = S. cerevisiae deletion strains, locus YGR078C, strain PAC10, active compounds read low
[2] = S. cerevisiae deletion strains, locus YMR263W, strain SAP30, active compounds read low
[3] = S. cerevisiae deletion strains, locus YMR307W, strain GAS1, active compounds read low
[4] = S. cerevisiae deletion strains, locus YNL322C, strain KRE1, active compounds read low
[5] = S. cerevisiae deletion strains, locus YPL241C, strain CIN2, active compounds read low
[6] = S. cerevisiae deletion strains, locus YDL101C, strain DUN1, active compounds read low
[7] = S. cerevisiae deletion strains, locus YHR030C, strain SLT2, active compounds read low

Measured: normalized growth

CCCc1c(-c2ccc(O)cc2)nn(-c2ccc(O)cc2)c1-c1ccc(O)cc1
inactive: S. cerevisiae deletion strains, locus YAL040C, strain CLN3, active compounds read low 0.985 | S. cerevisiae deletion strains, locus YCL061C, strain MRC1 (second series), active compounds read low 0.999 | S. cerevisiae deletion strains, locus YDR363W, strain ESC2, active compounds read low 0.994 | S. cerevisiae deletion strains, locus YER002W, strain NOP16, active compounds read low 1 | [1] 1 | [2] 0.995 | [3] 1.01 | S. cerevisiae deletion strains, locus YNL175C, strain NOP13, active compounds read low 1.02 | S. cerevisiae deletion strains, locus YNL197C, strain WHI3, active compounds read low 1.01 | S. cerevisiae deletion strains, locus YNL224C, strain SQS1, active compounds read low 1 | [4] 0.988 | S. cerevisiae deletion strains, locus YOR083W, strain WHI5 (second series), active compounds read low 0.948 | [5] 0.991

O=C1CCc2cccc3cccc1c23
inactive: S. cerevisiae deletion strains, locus YAL013W, strain DEP1, active compounds read low 0.963 | S. cerevisiae deletion strains, locus YBR229C, strain ROT2, active compounds read low 0.984 | [6] 0.932 | S. cerevisiae deletion strains, locus YDR150W, strain NUM1, active compounds read low 0.966 | S. cerevisiae deletion strains, locus YEL061C, strain CIN8, active compounds read low 0.954 | [1] 0.962 | [7] 0.769 | S. cerevisiae deletion strains, locus YHR087W, strain rtc3, active compounds read low 1.01 | S. cerevisiae deletion strains, locus YJL187C, strain SWE1, active compounds read low 0.981 | S. cerevisiae deletion strains, locus YJR043C, strain POL32, active compounds read low 0.988 | S. cerevisiae deletion strains, locus YJR075W, strain HOC1, active compounds read low 0.997 | S. cerevisiae deletion strains, locus YLR058C, strain SHM2 (second series), active compounds read low 0.982 | S. cerevisiae deletion strains, locus YML094W, strain GIM5, active compounds read low 0.921 | S. cerevisiae deletion strains, locus YMR219W, strain ESC1, active compounds read low 0.988 | [2] 0.969 | [3] 1.03 | S. cerevisiae deletion strains, locus YNL153C, strain GIM3, active compounds read low 0.934 | S. cerevisiae deletion strains, locus YNL298W, strain CLA4 (second series), active compounds read low 0.906 | [4] 0.957 | S. cerevisiae deletion strains, locus YNR030W, strain Alg12, active compounds read low 0.927 | S. cerevisiae deletion strains, locus YPL055C, strain LGE1, active compounds read low 1 | [5] 0.933 | S. cerevisiae deletion strains, locus YPR135W, strain CTF4, active compounds read low 0.713 | S. cerevisiae strains, strain wild type, active compounds read low 0.949
active: S. cerevisiae deletion strains, locus YLR039C, strain RIC1, active compounds read low 0.679 | S. cerevisiae deletion strains, locus YLR085C, strain ARP6, active compounds read low 0.764 | S. cerevisiae deletion strains, locus YLR262C, strain YPT6, active compounds read low 0.672

Cc1cccc(N=NC(C(=O)C(F)(F)F)=C(O)c2cccs2)c1
active: S. cerevisiae deletion strains, locus YLR113W, strain HOG1, active compounds read low 0.713 | S. cerevisiae deletion strains, locus YPL256C, strain CLN2, active compounds read low 0.777
inactive: S. cerevisiae deletion strains, locus YAR019C, strain CDC15, active compounds read low 0.995 | S. cerevisiae deletion strains, locus YBL105C, strain PKC1, active compounds read low 0.985 | S. cerevisiae deletion strains, locus YBR135W, strain CKS1, active compounds read low 0.987 | S. cerevisiae deletion strains, locus YBR136W, strain MEC1, active compounds read low 0.993 | S. cerevisiae deletion strains, locus YBR160W, strain CDC28, active compounds read low 0.996 | S. cerevisiae deletion strains, locus YDL017W, strain CDC7, active compounds read low 0.986 | S. cerevisiae deletion strains, locus YDL028C, strain MPS1, active compounds read low 0.996 | [6] 0.988 | S. cerevisiae deletion strains, locus YDL108W, strain KIN28, active compounds read low 0.984 | S. cerevisiae deletion strains, locus YDL132W, strain cdc53, active compounds read low 0.978 | S. cerevisiae deletion strains, locus YDL214C, strain PRR2, active compounds read low 0.975 | S. cerevisiae deletion strains, locus YDR052C, strain DBF4, active compounds read low 0.99 | S. cerevisiae deletion strains, locus YDR054C, strain cdc34, active compounds read low 0.976 | S. cerevisiae deletion strains, locus YDR226W, strain ADK1, active compounds read low 0.992 | S. cerevisiae deletion strains, locus YDR477W, strain SNF1, active compounds read low 0.975 | S. cerevisiae deletion strains, locus YER123W, strain YCK3, active compounds read low 0.979 | S. cerevisiae deletion strains, locus YER133W, strain GLC7, active compounds read low 0.975 | S. cerevisiae deletion strains, locus YFL009W, strain cdc4, active compounds read low 0.988 | S. cerevisiae deletion strains, locus YFL029C, strain CAK1, active compounds read low 0.993 | S. cerevisiae deletion strains, locus YFR003C, strain YPI1, active compounds read low 0.99 | S. cerevisiae deletion strains, locus YFR019W, strain FAB1, active compounds read low 0.992 | S. cerevisiae deletion strains, locus YFR028C, strain CDC14, active compounds read low 0.983 | S. cerevisiae deletion strains, locus YGR040W, strain KSS1, active compounds read low 0.974 | S. cerevisiae deletion strains, locus YGR052W, strain FMP48, active compounds read low 0.927 | S. cerevisiae deletion strains, locus YGR092W, strain DBF2, active compounds read low 0.946 | [7] 0.876 | S. cerevisiae deletion strains, locus YHR079C, strain IRE1, active compounds read low 0.749 | S. cerevisiae deletion strains, locus YHR082C, strain KSP1, active compounds read low 1.07 | S. cerevisiae deletion strains, locus YHR205W, strain SCH9, active compounds read low 0.985 | S. cerevisiae deletion strains, locus YIL147C, strain SLN1, active compounds read low 0.988 | S. cerevisiae deletion strains, locus YJL095W, strain BCK1, active compounds read low 0.787 | S. cerevisiae deletion strains, locus YJL128C, strain PBS2, active compounds read low 0.944 | S. cerevisiae deletion strains, locus YJL157C, strain FAR1, active compounds read low 0.989 | S. cerevisiae deletion strains, locus YJR016C, strain ILV3, active compounds read low 0.984 | S. cerevisiae deletion strains, locus YJR066W, strain TOR1 (second series), active compounds read low 0.988 | S. cerevisiae deletion strains, locus YJR066W, strain TOR1, active compounds read low 1.07 | S. cerevisiae deletion strains, locus YKL048C, strain ELM1, active compounds read low 0.976 | S. cerevisiae deletion strains, locus YKL067W, strain YNK1, active compounds read low 0.976 | S. cerevisiae deletion strains, locus YKL101W, strain HSL1, active compounds read low 0.951 | S. cerevisiae deletion strains, locus YKL193C, strain SDS22, active compounds read low 0.991 | S. cerevisiae deletion strains, locus YKL203C, strain TOR2, active compounds read low 1.06 | S. cerevisiae deletion strains, locus YLR133W, strain CKI1, active compounds read low 0.983 | S. cerevisiae deletion strains, locus YLR403W, strain SFP1, active compounds read low 0.979 | S. cerevisiae deletion strains, locus YML070W, strain DAK1, active compounds read low 0.973 | S. cerevisiae deletion strains, locus YMR001C, strain CDC5, active compounds read low 0.979 | S. cerevisiae deletion strains, locus YMR205C, strain PFK2 (second series), active compounds read low 0.984 | S. cerevisiae deletion strains, locus YMR277W, strain FCP1, active compounds read low 0.989 | S. cerevisiae deletion strains, locus YNL006W, strain LST8, active compounds read low 0.988 | S. cerevisiae deletion strains, locus YNL020C, strain ARK1, active compounds read low 0.979 | S. cerevisiae deletion strains, locus YNL161W, strain CBK1, active compounds read low 0.99 | S. cerevisiae deletion strains, locus YNL183C, strain NPR1, active compounds read low 0.842 | S. cerevisiae deletion strains, locus YNL207W, strain RIO2, active compounds read low 0.986 | S. cerevisiae deletion strains, locus YNL222W, strain SSU72, active compounds read low 0.987 | S. cerevisiae deletion strains, locus YNL307C, strain MCK1 (second series), active compounds read low 0.984 | S. cerevisiae deletion strains, locus YOL078W, strain AVO1, active compounds read low 0.988 | S. cerevisiae deletion strains, locus YOL136C, strain PFK27, active compounds read low 0.989 | S. cerevisiae deletion strains, locus YOR061W, strain CKA2, active compounds read low 0.983 | S. cerevisiae deletion strains, locus YOR119C, strain RIO1, active compounds read low 0.999 | S. cerevisiae deletion strains, locus YOR231W, strain MKK1, active compounds read low 0.797 | S. cerevisiae deletion strains, locus YOR329C, strain SCD5, active compounds read low 0.984 | S. cerevisiae deletion strains, locus YPL031C, strain PHO85, active compounds read low 0.953 | S. cerevisiae deletion strains, locus YPL153C, strain RAD53, active compounds read low 0.948 | S. cerevisiae deletion strains, locus YPL204W, strain HRR25, active compounds read low 0.97 | S. cerevisiae deletion strains, locus YPL209C, strain IPL1, active compounds read low 0.99 | S. cerevisiae deletion strains, locus YPR025C, strain CCL1, active compounds read low 0.985 | S. cerevisiae deletion strains, locus YPR106W, strain ISR1, active compounds read low 0.98 | S. cerevisiae deletion strains, locus YPR111W, strain DBF20, active compounds read low 0.972 | S. cerevisiae deletion strains, strain NNK1, active compounds read low 0.995 | S. cerevisiae deletion strains, strain TSCII, active compounds read low 0.988
